Source: PubChem BioAssay (Tox21)
Records with an inconclusive call do not appear. Activity calls are given as the source filed them. Calls come from the whole dose curve; as a rule, active = well fitted inhibition curve with a large enough effect in the repeat runs; inconclusive = weak or mixed curves; inactive = no such curve, though single readings can be large or run the other way.

The compounds below were run against Cytochrome P450 2C9 (Homo sapiens) (UniProt P11712) (assay: Cytochrome P450 Family 2 Subfamily C Member 9 (CYP2C9) small molecule antagonists: luciferase reporter qHTS assay (AID 1671198; note: nearly all actives have a fitted effect of over 50% in size)). Details: P450-Glo CYP2C9 enzyme assay, luciferin luminescence; series mostly up to 115 µM; activity change, negative = inhibition: at the top concentration.
Cytochrome P450 2C9 (Homo sapiens), sequence (P11712 whole entry, looked up): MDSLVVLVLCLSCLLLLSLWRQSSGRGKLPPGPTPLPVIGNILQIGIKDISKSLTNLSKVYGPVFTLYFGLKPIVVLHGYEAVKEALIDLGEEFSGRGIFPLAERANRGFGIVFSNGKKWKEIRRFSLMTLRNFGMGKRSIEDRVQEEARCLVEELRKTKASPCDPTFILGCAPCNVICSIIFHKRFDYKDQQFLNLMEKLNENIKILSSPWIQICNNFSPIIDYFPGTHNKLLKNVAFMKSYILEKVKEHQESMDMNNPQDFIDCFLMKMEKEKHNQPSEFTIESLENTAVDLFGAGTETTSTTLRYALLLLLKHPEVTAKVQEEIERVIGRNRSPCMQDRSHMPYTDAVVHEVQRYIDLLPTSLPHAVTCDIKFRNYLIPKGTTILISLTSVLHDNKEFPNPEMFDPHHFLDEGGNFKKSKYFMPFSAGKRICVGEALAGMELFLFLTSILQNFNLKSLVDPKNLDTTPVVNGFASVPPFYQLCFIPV
Method in brief: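 CYP2C9 activity was measured with a P450-Glo proluciferin substrate. Enzyme–substrate mix was held with compound for 10 min at room temperature, then NADPH regeneration solution was added for 1 h at 37C. Luciferin product was read as luminescence.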
% is set by controls: 0 for no effect and ±100 for the full control effect; potency is the fitted concentration of half-maximal effect.

Structure (SMILES)	activity change, negative = inhibition	Potency
Oc1cc(O)c2c(c1)O[C@H](c1ccc(O)c(O)c1)[C@H](O)C2	-13.2% [at 53 µM] (inactive)	
CCCCCC[C@@H](CCC)C(=O)O		34.7 µM (active)
C[C@H](O)C(=O)Nc1c(I)c(C(=O)NC(CO)CO)c(I)c(C(=O)NC(CO)CO)c1I	6.75% [at 53 µM] (inactive)	
NC(N)=NS(=O)(=O)c1ccc(N)cc1	14.9% [at 53 µM] (inactive)	
CCCC=O	-6.55% (inactive)	
COc1nc(C)nc(N)n1	-7.44% (inactive)	
COc1cc(C)cc(O)c1	-13% (inactive)	
COc1ccc(NC(C)=O)cc1	-24.4% (inactive)	
Nc1ccn(C2CO[C@H](CO)O2)c(=O)n1 (stereo partly drawn)	13.9% [at 53 µM] (inactive)	
NC(=O)CCCCC1CCSS1 (stereo not drawn)	-12% [at 53 µM] (inactive)	
Nc1nc(F)nc2c1ncn2[C@@H]1O[C@H](CO)[C@@H](O)[C@@H]1O	-15.3% [at 53 µM] (inactive)	
O=C(O)Cc1cc(I)c(Oc2cc(I)c(O)c(I)c2)c(I)c1		34.9 µM (active)
CCCCCOC(=O)Nc1nc(=O)n([C@@H]2O[C@H](C)[C@@H](O)[C@H]2O)cc1F	-6.63% [at 53 µM] (inactive)	
Cc1c(C)n(CCN(C)C)c2ccc(C(=O)OCCN(C)C)cc12	-2.06% [at 53 µM] (inactive)	
Nc1[nH]c(=O)ncc1F	-1.36% [at 53 µM] (inactive)	
CC(CCO)CCCC(C)(C)O (stereo not drawn)	-14.3% (inactive)	
O=C1C(CCS(=O)c2ccccc2)C(=O)N(c2ccccc2)N1c1ccccc1 (stereo not drawn)		30.9 µM (active)
NCCN1CCNC1=O	-4.18% (inactive)	
CCN1CCCC(OC(=O)C(c2ccccc2)c2ccccc2)C1 (stereo not drawn)	-8.75% [at 53 µM] (inactive)	
CCCC(C)CO (stereo not drawn)	-6.6% (inactive)	
NC(CS)C(=O)O (stereo not drawn)	-17.7% [at 53 µM] (inactive)	
CC(C)N1C(=O)c2ccccc2C1=O	-16.7% (inactive)	
CCCCc1ccc2cccc(S(=O)(=O)O)c2c1		37.3 µM (active)
